GLP-1R agonist = qHTS of GLP-1 Receptor Agonists; Potency, µM (series often up to 45.6 µM), actives largely listed as activators; HEK293 GLP-1R CRE-luciferase, luminescence, 4-6 h; cells express a hypersensitive GLP-1R form; 380,000 compounds, 0.007% hits
Target sequence (P43220 whole entry, looked up): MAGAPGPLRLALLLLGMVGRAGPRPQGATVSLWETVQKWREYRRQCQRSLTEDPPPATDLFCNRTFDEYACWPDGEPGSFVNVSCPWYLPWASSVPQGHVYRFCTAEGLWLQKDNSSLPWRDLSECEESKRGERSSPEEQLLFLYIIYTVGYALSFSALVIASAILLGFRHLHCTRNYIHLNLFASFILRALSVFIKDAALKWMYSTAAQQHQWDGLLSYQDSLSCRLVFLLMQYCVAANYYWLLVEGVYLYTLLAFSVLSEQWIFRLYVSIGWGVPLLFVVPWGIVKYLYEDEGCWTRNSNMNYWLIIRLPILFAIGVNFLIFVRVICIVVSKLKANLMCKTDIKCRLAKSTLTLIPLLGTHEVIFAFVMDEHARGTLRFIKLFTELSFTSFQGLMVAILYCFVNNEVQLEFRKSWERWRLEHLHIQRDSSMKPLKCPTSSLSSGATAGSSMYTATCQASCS
GLP-1R inv ag = qHTS of GLP-1 Receptor Inverse Agonists (Inhibition Mode) | Glucagon-like peptide 1 receptor (Homo sapiens), P43220 | HEK293 GLP-1R CRE-luciferase, luminescence, 24 h; GLP-1R form is constitutively active | Potency, µM (titrated, usually from 38.3 µM), actives largely listed as inhibitors | 410,000 compounds, 1.6% hits | AID 624417, 2012; further: nearly all actives have a fitted effect of over 55% in size
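Cells are plated, allowed 12 hours at 37 deg C, then treated with compounds for 24 hr before luciferase detection reagent is added and luminescence is read after 12 min at room temperature. The HEK293 line carries constitutively active GLP-1R with a cAMP-responsive reporter.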
GLP1R cytotox = qHTS of GLP-1 Receptor Inverse Agonists: Cytotox Screen. AID 624418, 2012. Potency, µM (titrated, usually from 38.3 µM), actives largely listed as inhibitors. HEK293 cAMP-luciferase reporter cells, luminescence, 24 h. 410,000 compounds, 0.13% hits;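 further: loss of luciferase light is scored as toxicity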
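MLSMR compounds, 24 hr on cells at 37 deg C/5% CO2; luminescence after luciferase reagent (12 min RT). Inhibition counted as the undesired cytotoxic outcome.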
PTHR1 ag = qHTS for PTHR1 Agonists: Primary Screen. Parathyroid hormone/parathyroid hormone-related peptide receptor (Homo sapiens), Q03431. HEK293 GP2 PTHR1 cells, GloSensor cAMP luminescence, 1 h. Potency, µM (doses to about 115 µM), usual class: activators. 410,000 compounds, 0.075% hits. AID 743266, 2014; further: nearly all actives have a fitted effect of over 55% in size
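HEK-293-derived GP2 cells expressing PTHR1 and a GloSensor cAMP reporter, 3,000/well, plated overnight, given luciferin plus IBMX (each 0.5 mM as added) for 1 h at 37 °C, then compound for 1 h at 37 °C. Luminescence was read after 15 min at room temperature.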
Large screens that a line does not name were inactive; ! = a repeat was not active. Shown are actives, neighbours in structure and some others; about 1.7% of the full set was active somewhere. The call rests on the fitted dose curve; in most records, active means well fitted curve in the direction sought with a large enough effect; inconclusive means small, poorly fitted or top-dose-only effect, or another doubt; inactive means no such curve, though single readings can be large; an effect the other way counts as inactive or inconclusive.

CCc1cccc2c3c([nH]c12)[C@@](CC)(CC(=O)O)OCC3	none (no result: GLP-1R inv ag, GLP1R cytotox, PTHR1 ag)
CCOC(=O)c1c(-c2ccccc2)oc2ccc(OCC)cc12	GLP-1R inv ag 10µM
Cc1ccc(C(C)C)c(OCCOCCN2CCNCC2)c1	none
CC(=O)Nc1ccc(N(CC(O)Cn2c3ccccc3c3ccccc32)S(=O)(=O)c2ccc(C)cc2)cc1 (configuration not stated)	GLP-1R inv ag 7.9µM, GLP1R cytotox inconclusive
CCOc1ccccc1NC(=O)CSc1nc2ccccc2nc1N1CCCC1	GLP-1R inv ag inconclusive
CCNCc1cc(OCC)c(OCC(=O)NCCc2ccccc2)cc1Cl	GLP-1R inv ag inconclusive
COc1ccccc1CN1CC(C(=O)N(C)CCc2nc3ccc(F)cc3[nH]2)CCC1=O (configuration not stated)	none
COc1cc(CNc2ccc3[nH]c(=O)[nH]c3c2)cc(Cl)c1OCc1ccccc1F	none (no result: GLP-1R agonist)
COc1ccc(N2CCN(C(c3ccccc3)c3nnnn3Cc3ccc(F)cc3)CC2)cc1 (configuration not stated)	GLP-1R inv ag 13µM
CN(C)N(Cc1ccccc1)C(=O)C(O)(c1ccccc1)c1ccccc1	GLP-1R inv ag 13µM
CC[C@@H]1OC(=O)[C@H](C)[C@H](O[C@@H]2C[C@](C)(OC)[C@H](O)[C@H](C)O2)[C@H](C)[C@H](O[C@@H]2O[C@@H](C)C[C@@H](N(C)C)[C@@H]2O)[C@](C)(O)C[C@H](C)C(=NOCOCCOC)[C@H](C)[C@H](O)[C@]1(C)O	none (no result: GLP-1R inv ag, GLP1R cytotox, PTHR1 ag)
O=C(c1ccc(OC2CCN(CCc3ccccc3)CC2)cc1)N1CCCC(CO)C1 (configuration not stated)	none
Cc1ccc(NC(=O)CCN2C(=O)c3ccccc3Sc3ncccc32)cc1	PTHR1 ag 50µM!
Cc1ccc(S(=O)(=O)Cc2ccc(C(=O)N3CCN(c4cccc(C)c4C)CC3)o2)cc1	GLP-1R inv ag 5.01µM, GLP1R cytotox inconclusive
O=C(CN1CCN(S(=O)(=O)N2CCCCC2)CC1)Nc1ccc(Cl)c(Cl)c1	GLP-1R inv ag 8.9µM
O=P(O)(O)C(O)(Cc1cnc2ccccn12)P(=O)(O)O	none (no result: GLP-1R inv ag, GLP1R cytotox, PTHR1 ag)
O=C(CN1CCN(S(=O)(=O)N2CCCCC2)CC1)Nc1cc(Cl)cc(Cl)c1	GLP-1R inv ag inconclusive
CCOC(=O)c1c(-c2ccccc2)oc2ccc(OCC(O)CNCCN(C)C)cc12 (configuration not stated)	GLP-1R inv ag 5µM, GLP1R cytotox inconclusive
COc1cccc(-n2c(=O)c3c(C)c(C(=O)N(C)C)sc3n(CC(=O)Nc3ccc(C)cc3Cl)c2=O)c1	none (no result: GLP-1R agonist)
O=C1NCC(c2ccccc2)C1C(=O)N/N=C/c1ccc(Cl)s1 (configuration not stated)	none
CC1CC(C)(C)NC(=S)N1CCCC(=O)Nc1ccc(Br)cc1 (configuration not stated)	GLP-1R inv ag 10µM, GLP1R cytotox 11µM
Clc1ccc(SCCCCN2CCOCC2)cc1	none
Cc1ccc(NC(=O)CN(C)C(=O)c2ccccc2Cc2ccccc2)cc1	GLP-1R inv ag 10µM
CC1CCC(C(C)C)C(OC(=O)Cn2c(-c3ccc(Cl)cc3)[n+](C)c3ccccc32)C1 (configuration not stated)	GLP-1R inv ag 10µM, GLP1R cytotox 10µM
CC(C)c1ccc(NC(=S)NN(c2ccccc2)c2ccccc2)cc1	GLP-1R inv ag 5.62µM, GLP1R cytotox inconclusive
O=C(Nc1ccccc1F)c1ccc2c(Cl)c3c(nc2c1)CCC3	GLP-1R inv ag inconclusive
CCn1c(=S)sc2c(=O)n(CC(=O)Nc3cccc(Cl)c3)c(C)nc21	GLP-1R inv ag 7.94µM, GLP1R cytotox inconclusive
Cc1cccc(S(=O)(=O)N(CC(=O)Nc2ccccc2C)Cc2ccco2)c1	GLP-1R inv ag 8.91µM
Cc1[nH]c(C(=O)O)c(C#N)c1C(=O)c1ccccc1	none
O=C(CSc1cccc[n+]1[O-])Nc1ccccc1C(F)(F)F	PTHR1 ag inconclusive
C=CCn1c(SCc2ccc(C(=O)Nc3nccs3)cc2)nnc1-c1ccc(C)c(Cl)c1	GLP-1R inv ag 4.5µM, GLP1R cytotox inconclusive
COc1ccc(Br)cc1/C=C/C(=O)Nc1ccc(C)cc1	GLP-1R inv ag 4.5µM
O=C(CN1CCN(c2ccccc2Cl)CC1)NC1CCCc2ccccc21 (configuration not stated)	GLP-1R inv ag 10µM
O=C(NCCc1ccc(F)cc1)Nc1ccc([N+](=O)[O-])cc1	GLP-1R inv ag 4µM
COc1ccc(CNC(=S)Nc2cc(C)ccc2C)cc1	GLP-1R inv ag inconclusive
Cc1ccc(S(=O)(=O)Oc2ccccc2-c2ccccc2)cc1	GLP-1R inv ag 2.51µM
Cc1ccc(Nc2nc(N/N=C\c3ccc4c(c3)OCO4)nc(N3CCOCC3)n2)cc1	GLP-1R inv ag 4.5µM, GLP1R cytotox inconclusive
CCS(=O)(=O)c1ncc(N(Cc2ccco2)Cc2ccccc2F)c(C(=O)Nc2cccc(Cl)c2)n1	GLP-1R inv ag 8.9µM (no result: GLP-1R agonist)
CCCCN(CC)Cc1ccc(CNS(=O)(=O)c2cc3c(cc2Cl)NC(=O)CO3)o1	none (no result: GLP-1R agonist)
Clc1ccc(CN2CCC(c3nc4ccc(Cl)cc4[nH]3)CC2)cc1	GLP-1R inv ag 7.9µM, GLP1R cytotox inconclusive
CN(CC(=O)Nc1ccc(Cl)cc1)c1ccc(S(=O)(=O)N2CCCCC2)cc1[N+](=O)[O-]	GLP-1R inv ag 10µM
COc1ccc(-n2c3c(cc(C(=O)NNc4ccccc4C)c2=O)C(=O)CC(C)(C)C3)cc1	GLP-1R inv ag inconclusive
CCc1ccc(CNC(=O)c2sc3ncnc(N(C)C4CCCCC4)c3c2C)cc1	GLP-1R inv ag inconclusive (no result: GLP-1R agonist)
O=C(CSc1nc2ccc(Cl)cc2[nH]1)NC1CCCc2ccccc21 (configuration not stated)	GLP-1R inv ag 8.91µM
CCN(CCCNC(=O)c1nn(-c2ccc(OC)cc2)c(=O)c2c1c1ccccc1n2C)c1cccc(C)c1	none (no result: GLP-1R agonist)
CN1CCCC(CC2c3ccccc3Sc3ccccc32)C1 (configuration not stated)	GLP-1R inv ag inconclusive
CC1C(=O)C(=O)C=CN1C (configuration not stated)	none (no result: GLP-1R inv ag, GLP1R cytotox, PTHR1 ag)
CC(NC1=CC(=O)c2cccnc2C1=O)C(O)c1ccccc1 (configuration not stated)	GLP-1R inv ag inconclusive, GLP1R cytotox 11.2µM
CN1CCN(CC(=O)Nc2nc(-c3ccccc3)cs2)CC1	GLP-1R inv ag inconclusive
Cc1ccc(C(=O)NCCc2csc(-c3cccc(F)c3)n2)cc1C	none (no result: GLP-1R agonist)
CCC(=O)N1CCN(c2nc(CC)nc3sc4c(c23)CCCC4)CC1	GLP-1R inv ag inconclusive
CCOC(=O)C(=NCC1CCCO1)NNc1cc(Cl)ccc1Cl (configuration not stated)	GLP-1R inv ag 11µM
C/C(=N\N=C1\NC(=O)C(CC(=O)Nc2ccc(Cl)cc2)S1)c1ccco1 (configuration not stated)	GLP-1R inv ag inconclusive
N#Cc1ccccc1NC(=O)CN(Cc1ccccc1)Cc1ccccc1	GLP-1R inv ag 7.1µM
COc1ccc(NC(=O)COC(=O)c2c3c(nc4ccccc24)CCCC3)cc1	GLP-1R inv ag inconclusive
COC(=O)c1ccc(CN2CCC(Oc3ccc(C(=O)N4CCCCC4)cc3)CC2)cc1	GLP-1R inv ag inconclusive
CCOc1ccc(C(=O)Nc2ccc3nc(SCC(=O)N(C)c4ccccc4)sc3c2)cc1	GLP-1R inv ag inconclusive (no result: GLP-1R agonist)

High-throughput results from PubChem BioAssay.
